In PubChem BioAssay AID1159580 (chemical genetic matrix, 2015):
About 2,000 (36%) of roughly 5,500 compounds were called active. Inconclusive results (about 18%) are left out. Cut-off read from the data, not from the text of the source: active = normalized growth mostly below about 0.91 (no sharp cut-off); inconclusive = no clear call, values can overlap the other calls; inactive = mostly above about 0.92. The list shows a part of the results.

Experiment: chemical genetic growth profiling, strain panel (AID 1159580);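 note: tested at 20 µM; growth read once vehicle control cultures reached saturation at 30 °C; 1 = growth at the plate median or of vehicle wells; lower values mean less growth of the strain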
Settings: S. cerevisiae deletion strains, growth OD

Measured: normalized growth

CCC(=O)OCC(=O)C1(OC(=O)CC)C(C)CC2C3C(Cl)CC4=CC(=O)C=CC4(C)C3C(O)CC21C (stereo not given)
inactive: locus YAL021C, strain ccr4, stronger effect = lower value 1.02 | locus YAL026C, strain drs2, stronger effect = lower value 1.03 | locus YAL030W, strain snc1, stronger effect = lower value 1.01 | locus YBL061C, strain skt5, stronger effect = lower value 1.01 | locus YBR009C, strain hhf1, stronger effect = lower value 1.09 | locus YBR023C, strain chs3, stronger effect = lower value 1.02 | locus YBR171W, strain sec66, stronger effect = lower value 1.04 | locus YBR231C, strain swc5, stronger effect = lower value 1.02 | locus YBR279W, strain paf1, stronger effect = lower value 1.01 | locus YCL011C, strain gbp2, stronger effect = lower value 1.06 | locus YCL016C, strain dcc1, stronger effect = lower value 1.04 | locus YCL069W, strain vba3, stronger effect = lower value 1.04 | locus YCR088W, strain abp1, stronger effect = lower value 1.03 | locus YDL005C, strain med2, stronger effect = lower value 1.02 | locus YDL040C, strain nat1, stronger effect = lower value 1.01 | locus YDR001C, strain nth1, stronger effect = lower value 1.04 | locus YDR069C, strain doa4, stronger effect = lower value 1.02 | locus YDR137W, strain rgp1, stronger effect = lower value 1.03 | locus YDR159W, strain sac3, stronger effect = lower value 1.01 | locus YDR195W, strain ref2 1 | locus YDR297W, strain sur2, stronger effect = lower value 1.03 | locus YDR334W, strain swr1, stronger effect = lower value 1.02 | locus YDR335W, strain msn5, stronger effect = lower value 1.05 | locus YDR392W, strain spt3, stronger effect = lower value 1.08 | locus YEL003W, strain gim4, stronger effect = lower value 1.04 | locus YEL037C, strain rad23, stronger effect = lower value 1.05 | locus YEL061C, strain CIN8 (second series), stronger effect = lower value 1.02 | locus YER015W, strain faa2, stronger effect = lower value 1.01 | locus YER016W, strain bim1, stronger effect = lower value 1.04 | locus YER111C, strain swi4, stronger effect = lower value 1.04 | locus YER155C, strain BEM2 (second series), stronger effect = lower value 1.08 | locus YFR010W, strain ubp6, stronger effect = lower value 1.02 | locus YGL167C, strain pmr1, stronger effect = lower value 1.06 | locus YGL173C, strain kem1, stronger effect = lower value 1.02 | locus YGL227W, strain vid30, stronger effect = lower value 1.01 | locus YGL240W, strain doc1, stronger effect = lower value 1.01 | locus YGL253W, strain hxk2, stronger effect = lower value 1.02 | locus YHR013C, strain ard1, stronger effect = lower value 1.08 | locus YHR027C, strain rpn1, stronger effect = lower value 1.03 | locus YHR142W, strain chs7, stronger effect = lower value 1.04 | locus YJL092W, strain hpr5, stronger effect = lower value 1.04 | locus YJL095W, strain BCK1 (second series), stronger effect = lower value 1.06 | locus YJL115W, strain asf1, stronger effect = lower value 1.02 | locus YJL129C, strain trk1, stronger effect = lower value 0.987 | locus YJL154C, strain vps35, stronger effect = lower value 1.03 | locus YJL164C, strain tpk1, stronger effect = lower value 1.07 | locus YJL166W, strain qcr8, stronger effect = lower value 1 | locus YKL160W, strain elf1, stronger effect = lower value 1.04 | locus YKR026C, strain gcn3, stronger effect = lower value 1.03 | locus YKR091W, strain srl3, stronger effect = lower value 1.03 | locus YLL001W, strain dnm1, stronger effect = lower value 1.06 | locus YLL026W, stronger effect = lower value 1.04 | locus YLL041C, strain sdh2, stronger effect = lower value 1.05 | locus YLR027C, strain aat2, stronger effect = lower value 1.06 | locus YLR221C, strain rsa3, stronger effect = lower value 1.07 | locus YLR258W, strain gsy2, stronger effect = lower value 1.07 | locus YLR262C, strain YPT6 (second series), stronger effect = lower value 1.04 | locus YLR320W, strain mms22, stronger effect = lower value 1.02 | locus YLR342W, strain FKS1, stronger effect = lower value 1.03 | locus YLR357W, strain rsc2, stronger effect = lower value 1.09 | locus YLR370C, strain arc18, stronger effect = lower value 1.03 | locus YLR384C, strain iki3, stronger effect = lower value 1.03 | locus YML120C, strain ndi1, stronger effect = lower value 1.02 | locus YMR058W, strain fet3, stronger effect = lower value 1.02 | locus YMR125W, strain sto1, stronger effect = lower value 1.07 | locus YMR129W, stronger effect = lower value 1.03 | locus YMR205C, strain PFK2, stronger effect = lower value 1.02 | locus YMR231W, strain pep5, stronger effect = lower value 1.03 | locus YNL071W, strain lat1, stronger effect = lower value 1.02 | locus YNL209W, strain ssb2, stronger effect = lower value 1.01 | locus YNL248C, strain rpa49, stronger effect = lower value 1.03 | locus YNL322C, strain KRE1 (second series), stronger effect = lower value 1.01 | locus YNR049C, strain mso1, stronger effect = lower value 1.03 | locus YOR001W, strain rrp6, stronger effect = lower value 1.04 | locus YOR070C, strain gyp1, stronger effect = lower value 1.02 | locus YOR080W, strain dia2, stronger effect = lower value 1.02 | locus YOR083W, strain WHI5, stronger effect = lower value 1.04 | locus YOR106W, strain vam3, stronger effect = lower value 1 | locus YOR265W, strain rbl2, stronger effect = lower value 1.02 | locus YOR270C, strain vph1, stronger effect = lower value 0.923 | locus YOR290C, strain snf2, stronger effect = lower value 1.06 | locus YPL051W, strain arl3, stronger effect = lower value 1.04 | locus YPL078C, strain atp4, stronger effect = lower value 0.999 | locus YPL106C, strain sse1, stronger effect = lower value 1.12 | locus YPL240C, strain hsp82, stronger effect = lower value 1.02
